# Experimental data published in PubChem BioAssay AID651965 (National Center for Advancing Translational Sciences (NCATS), 2013).
# Hit rate of the full screen: of about 340,000 compounds, about 6,400 (1.9%) were called active. About 4% were inconclusive and are not listed. Calls come from the whole dose curve; as a rule, active = well fitted falling curve with a large enough effect; inconclusive = small, poorly fitted or top-dose-only effect; inactive = no such curve, though single readings can be large or run the other way. Many of the other results were omitted from the sample, so actives are more common in it than they were.
# Target: ATP-dependent Clp protease proteolytic subunit (Bacillus subtilis (strain 168)) (UniProt P80244)
# Assay: qHTS Assay for Activators of ClpP; note: the source files actives as falling curves though it sought activators and does not explain the sign; nearly all actives have a fitted effect of over 65% in size
# Settings: purified B. subtilis ClpP, FRET peptide cleavage, 20 min; series mostly up to 57.5 µM; activity change, negative = active: at the top concentration
# Outline: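 ClpP 10 microg/mL final, pH 8 Tris/KCl buffer with BSA, glycerol, Tween-20; compound pinned in; FRET-FV substrate; RT 20 min; Ex320/Em430; ΔFRET vs ADEP 5.8 microM, DMSO, no enzyme.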
# Potency is the fitted concentration of half-maximal effect.
Compound,"activity change, negative = active",Potency
O=C(CN1C(=O)c2cccc3cccc(c23)C1=O)N1CCCCC1,–,14.1 µM (active)
COc1ccc(-n2nnnc2CNC(=O)c2ccc3ccccc3c2)cc1,-16% (inactive),–
CC1(C(=O)NCc2cccc3ccccc23)CCN1Cc1ccc(-c2ccccc2)o1 (stereo not drawn),-22.3% (inactive),–
c1ccc(Cn2nnc3c(N4CCCCC4)ncnc32)cc1,0.615% (inactive),–
CC(C)(C)NC(=O)COc1ccc(CNc2ccc3[nH]c(=O)[nH]c3c2)cc1,–,22.4 µM (active)
COC(=O)C1=CN(c2c(C)cc(C)cc2C)C(N)=C(C#N)C1c1cccc(F)c1 (stereo not drawn),1.91% (inactive),–
Cc1nn(CC(=O)N2CCN(c3cccc(C(F)(F)F)c3)CC2)c(=O)c2cc3sccc3n12,-1.4% (inactive),–
CCN1CCN(C(=O)c2cc3cc4ccc(OC)cc4nc3s2)CC1,–,25.1 µM (active)
O=C(Nc1ccc(-c2nnc(-c3ccccc3)o2)cc1)C1CCCO1 (stereo not drawn),–,12.6 µM (active)
O=C(NCc1ccc(F)cc1)c1cc(C2CCCCN2C(=O)c2ccccn2)on1 (stereo not drawn),-2.01% (inactive),–
CCOC(=O)N1CCC(NC(=O)Cc2cn(C)c3ccccc23)CC1,-21% (inactive),–
Cc1cc(C(F)(F)F)nn1-c1nc(-c2ccco2)cc(C(F)(F)F)n1,–,35.5 µM (active)
CCOc1ccc(CCNC(=O)Cn2nc(CC)n3c(cc4sc(CC)cc43)c2=O)cc1OCC,-1.22% (inactive),–
CCOc1ccccc1NC(=O)Cn1nnc(C(=O)NCc2cccs2)c1N,-0.11% (inactive),–
Cc1cc(=O)oc2ccc(OCC(=O)O)cc12,–,31.6 µM (active)
CN1CN(C)c2ccc([N+](=O)[O-])c3cccc1c23,–,15.8 µM (active)
CCn1c(C)cc(=O)cc1-c1ccc(Cl)cc1,0.84% (inactive),–
CCCN(CCC)CCNC(=O)c1ccc2c(c1)NC(=O)C(CS(=O)(=O)Cc1cccc(Br)c1)N2 (stereo not drawn),–,2.82 µM (active)
Cc1ccc(C)n1-c1nnc(N2CCC(C(=O)NCc3ccc(F)cc3)CC2)s1,10.4% (inactive),–
COc1cccc(CNC(=O)[C@@H]2CCCN2C(=O)[C@@H]2CCCN2C(=O)c2ccccc2)c1,-3.48% (inactive),–
CCCCCCCCN1C(=O)[C@H](CC(=O)NCC23CC4CC(CC(C4)C2)C3)C[C@@]2(C(=O)OC)CCCCC=C12,-1.46% (inactive),–
COc1ccc(-c2nc3cc(C)ccn3c2NC2CCCCC2)cc1SC1CCCCC1,3.39% (inactive),–
CCN(CC)c1ncnc2c1ncn2[C@H]1CN(Cc2cccs2)C[C@@H](CO)O1,1.98% (inactive),–
COc1cccc(C(=O)Nc2ccc(NC(=O)c3ccco3)cn2)c1,–,14.1 µM (active)
COCCNC(=O)CSc1nc(N)c(NC(=O)c2ccco2)c(=O)[nH]1,1.56% (inactive),–

Compound,"activity change, negative = active",Potency
COC(=O)Cc1ccc(OC2(C)CCN(Cc3ccc4c(c3)OCCO4)C2)cc1 (stereo not drawn),-7.62% (inactive),–
CN(C)CCCOc1ccc(-c2ccc3nccn3c2)cn1,-24.3% (inactive),–
O[C@H]1C[C@H](c2ccc(Cl)cc2)N(Cc2cccs2)C[C@@H]1n1cc(C2CC2)nn1,-2.04% (inactive),–
O=C(C1CC(=O)N(c2ccc(Br)cc2)C1)N1CCCC1 (stereo not drawn),0.55% (inactive),–
COc1ccc(N2CCN(C(c3cc4ccc(C)cc4[nH]c3=O)c3nnnn3C3CCCC3)CC2)cc1 (stereo not drawn),-8.89% (inactive),–
COC(=O)c1ccc(CN2C(=O)C(Cc3ccccc3)ON=C2c2ncccc2C)o1 (stereo not drawn),-0.769% (inactive),–
COc1ccc2c(c1)C(C)=CC(C)(C)N2C(=O)CNCc1ccc2c(c1)OCO2,2.1% (inactive),–
O=C(OC1CCOC1=O)c1ccc(-c2nc3ccccc3s2)s1 (stereo not drawn),–,17.8 µM (active)
CN(C)C1CN(Cc2cn(Cc3ccccc3)nn2)S(=O)(=O)C1 (stereo not drawn),1.81% (inactive),–
CC(C)Nc1ccc(-n2nc3ccccc3[n+]2[O-])cc1,–,28.2 µM (active)
CC(C)C(=O)N1CCN(c2nc(-c3ccccc3)c3c(c2C#N)CC(C)(C)OC3)CC1,–,28.2 µM (active)
O=C(NC(c1ccc(-c2ccccc2)cc1)c1cnccn1)C1CCN(CCOc2ccc(Cl)cc2Cl)CC1 (stereo not drawn),-2.84% (inactive),–
Cn1c(=O)c2cc(NC(=O)NCCc3cccs3)ccc2n1Cc1cccc(C(F)(F)F)c1,4.93% (inactive),–
O=C(Cn1c(-c2cccs2)cc2ccccc21)NCCc1ccc(Cl)cc1,–,20 µM (active)
CC1CCN(C(=O)COC(=O)c2cc(=O)[nH]c3ccccc23)CC1,-5.9% (inactive),–
N#CCCN(C(=O)Nc1ccc(Cl)c(Cl)c1)C1CCCCC1,-2.9% (inactive),–
O=C1O/C(=C\c2ccc(O)cc2)C(O)=C1c1ccc(O)cc1,-2.31% (inactive),–
O=C(NCCCc1ccccc1)c1ccc2c(c1)sc1nc(-c3ccc(F)cc3)cn12,4.44% (inactive),–
Cc1cc(NC(C)C)n2c(nc3ccccc32)c1C#N,-1.59% (inactive),–
CCCCC[C@@H]1C=C(C(=O)OCC)[C@H](c2ccccc2)N1S(=O)(=O)c1ccc(C)cc1,-13.2% (inactive),–
Cc1nc(-c2ccccc2)sc1-c1nc(-c2ccccc2)ncc1S(=O)(=O)c1ccccc1,–,31.6 µM (active)
CC(=O)NC(c1ccccc1)c1nc(-c2cccc(C(C)C)c2)cs1 (stereo not drawn),1.12% (inactive),–
CC(=O)C[C@@H]1OC[C@H](CO)N1S(=O)(=O)c1ccc(C)cc1,0.114% (inactive),–
c1ccc2[nH]c(-c3nc4ccccc4[nH]3)nc2c1,–,7.08 µM (active)
CN[C@H]1C[C@H]2c3cc(Oc4ccccc4C)ccc3CCN2C(=O)[C@H]1[C@H](C)O,-4.92% (inactive),–

Compound,"activity change, negative = active",Potency
Cc1ccc2c(c1)c1ncn(CCC3=CCCCC3)c(=O)c1n2C,-29.4% (inactive),–
CCCCC(=O)N(C)c1c(CC)nc2c(OCc3ccc(S(C)(=O)=O)cc3)cccn12,-1.17% (inactive),–
CCOP(=O)(OCC)C(Cc1ccccc1)N=C(c1ccccc1)c1ccccc1 (stereo not drawn),0.52% (inactive),–
CC1(C(=O)NS(=O)(=O)C2CC2)CCCN(C(=O)CSc2ccccc2)C1 (stereo not drawn),1.92% (inactive),–
C=CCc1cccc2cc(C(=O)N3CCN(C(=O)OCC)CC3)c(=O)oc12,-12.7% (inactive),–
COc1ccc(CC(=O)Nc2ccc(C(=O)NC(C)(C)C)cc2)cc1,-3.23% (inactive),–
COc1cc2[nH]c(=O)n(Cc3ccc(C(=O)NCc4ccc(C)cc4)cc3)c(=O)c2cc1OC,–,10 µM (active)
COc1ccc2c(c1)c1ncn(Cc3ccccn3)c(=O)c1n2C,4.35% (inactive),–
CC(C)(C(=O)NO)c1ccccc1,-0.655% (inactive),–
COCCN(Cc1ccco1)C(=O)Cn1ncc2c([nH]c3ccccc32)c1=O,4.44% (inactive),–
CCOC(=O)C1CCCN(C(=O)c2cccc3ccccc23)CC1 (stereo not drawn),0.267% (inactive),–
COc1ccc(/C=C/c2ccccn2)cc1OC,4.51% (inactive),–
C[N+](C)(C)CCNC(=O)c1c[nH]c2ccccc12,3.16% (inactive),–
CC1(C(=O)Nc2ccc3c(c2)OCCO3)CCN1C(=O)Cc1cc(F)ccc1F (stereo not drawn),1.99% (inactive),–
COc1cc(Cn2c3ccc(NC(=O)CC(C)c4ccccc4)cc3c(=O)n2C)ccc1F (stereo not drawn),4.54% (inactive),–
CN(CCc1ccccn1)S(=O)(=O)c1ccc2c3c(cccc13)C(=O)N2,–,25.1 µM (active)
COc1ccccc1CNC(=O)c1cc(-c2cc(F)ccc2OC)n[nH]1,-5.92% (inactive),–
O=C(CC(CC(=O)c1ccccc1)c1ccco1)c1ccccc1,-1.2% (inactive),–
Cc1ccc(NC(=O)[C@H](Cc2ccccc2)NC(=O)CC[C@H]2O[C@@H](n3ccc(=O)[nH]c3=O)[C@H](O)[C@@H]2O)cc1C,0.668% (inactive),–
Cc1ccc(-n2ncc(C(=O)NC3CC3)c2C2CCN(C(=O)OC(C)(C)C)CC2)c(C)c1,1.33% (inactive),–
COc1cc(F)ccc1-c1cc(C(=O)NCC2CCCCC2)[nH]n1,-1.75% (inactive),–
Clc1ccccc1SCc1nc2ccccc2[nH]1,-2.24% (inactive),–
FC(F)(F)c1cccc(-c2nc3ccccc3n2C(c2ccccc2)c2nc3ccccc3[nH]2)c1 (stereo not drawn),4.78% (inactive),–
CC1=C(C(=O)N(C(C)C)C(C)C)CC(CC(=O)NCCCCc2ccccc2)C(=O)N1CCC1=CCCCC1 (stereo not drawn),-0.51% (inactive),–
C=CCn1c(SCn2nnc3ccccc3c2=O)nnc1-c1ccc(Cl)cc1,-1.24% (inactive),–

Compound,"activity change, negative = active",Potency
O=C(Nc1cccc(-c2nnc(-c3ccccc3)o2)c1)C1CCCO1 (stereo not drawn),-11.2% (inactive),–
COc1ccccc1NC(=O)CN1CCN(S(=O)(=O)c2ccc(Br)cc2)CC1,-12.3% (inactive),–
O=C(Cc1ccccc1)NCc1ccc(F)cc1,3.53% (inactive),–
COc1ccc(NC(=O)C2(C)Cc3c(-c4cccc(NC(C)=O)c4)ccnc3O2)cc1OC (stereo not drawn),-7.68% (inactive),–
CC1(C(=O)NS(=O)(=O)c2ccc(C#N)cc2)CCN1C(=O)c1ccc(C2CCCCC2)cc1 (stereo not drawn),-4.45% (inactive),–
COc1ccc(S(=O)(=O)N(C)C[C@H]2OCc3cnnn3CCCC(=O)N([C@H](C)CO)C[C@H]2C)cc1,-2.95% (inactive),–
CC1(C)CC(=O)C2=C(C1)Nc1cc(C(=O)c3ccccc3)ccc1NC2c1ccccn1 (stereo not drawn),-1.17% (inactive),–
CN(C(=O)CSc1nncc2ccccc12)C1CCCCC1,-1.88% (inactive),–
CC(=O)C1=C(O)C(=O)N(c2ccc(S(N)(=O)=O)cc2)C1c1ccccc1F (stereo not drawn),–,25.1 µM (active)
O=C(NCC(F)(F)F)c1ccc(S(=O)(=O)NCCc2ccc3c(c2)OCCO3)cc1,1.64% (inactive),–
COc1ccc(-c2cn3c(n2)sc2cc(C(=O)Nc4ccc(F)cc4)ccc23)cc1,-23.9% (inactive),–
COc1cccc(CNC(=O)c2ccc3c(c2)sc2nc(-c4cccc(OC)c4)cn23)c1,4.44% (inactive),–
CCC(C)(C)NC(=O)/C=C/c1cc(OC)c(OC)c(S(=O)(=O)N2CCc3ccccc32)c1,1.65% (inactive),–
CC(C)C1CCN(C(=O)C2CCC(=O)N(C3CCCCCC3)C2)CC1 (stereo not drawn),1.03% (inactive),–
O=C(COC(=O)CNC(=O)c1ccco1)Nc1ccc(F)cc1,–,25.1 µM (active)
CC(C)(C)c1ccc(C(=O)C[n+]2cccc3cc(Cl)ccc32)cc1,-13.7% (inactive),–
C[N+](C)(CCCCCC[N+](C)(C)CCCN1C(=O)c2cccc3cccc(c23)C1=O)CCCN1C(=O)c2cccc3cccc(c23)C1=O,4.06% (inactive),–
COc1ccc(CCNC(=O)c2nn(C)c3c2CSc2ccccc2-3)cc1OC,-0.894% (inactive),–
CCOc1ccc2[nH]c(=O)c(CN(CCCO)C(C)=O)cc2c1,–,28.2 µM (active)
Cc1ccc2oc(=O)ccc2c1,-7.73% (inactive),–
CN1CCN(c2ccc3c(c2)OC[C@H](Cc2ccccc2)NS3(=O)=O)CC1,-0.119% (inactive),–
COCCn1nnnc1C(c1ccccc1Cl)N1CCN(c2ccccc2OC)CC1 (stereo not drawn),16.9% (inactive),–
CCN(CCCNC(=O)c1cc2cc3cc(OC)ccc3nc2s1)c1ccccc1,-0.725% (inactive),–
